Experimental data published in PubChem BioAssay.
Potency and affinity values are given separately. Inconclusive results are not listed. A call without a number means that no potency is given here. Calls of active or inactive are those of the source.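 The calls were made as follows, unless noted: active = signal-lowering compounds whose fitted half-maximal concentration is at or below twice the top tested dose in every run; inconclusive = runs disagree, flat 30 to 70% inhibition, or poor curve fit; inactive = the rest.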

Assay: cytotoxicity in IOSE-T80 ovarian epithelial cells, dose response, selectivity assay for PAX8 inhibitor project, cell-based, cherry-pick (AID 687032;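 active = fitted half-maximal concentration for viability loss no higher than twice the top valid dose, in every repeat run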;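 also: cells exposed to compound for 96 h before reading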)
Conditions: CellTiterGlo ATP luminescence, 96 h; series mostly up to 35 µM

SMILES | outcome
COC(=O)C12OCC34C(CC5C(C)=C(O)C(=O)CC5(C)C3C(O)C1O)OC(=O)C(OC(=O)C=C(C)C)C24 (stereo not given) | inactive
O=C(NCc1cccnc1)/C(=C\c1ccc(-c2ccc(Cl)c(Cl)c2)o1)S(=O)(=O)c1ccccc1 | inactive
Oc1ccc(C[C@H]2CNC(=S)N2CC2CCCN2C[C@H](Cc2ccccc2)N2C[C@H](Cc3ccc(O)cc3)N(CCc3ccccc3)C2=S)cc1 (stereo not given in full) | inactive
O=C(C[C@@H]1C[C@H]2c3cc(NS(=O)(=O)c4ccc(F)cc4)ccc3O[C@H]2[C@@H](CO)O1)NCc1ccc(Oc2ccccc2)cc1 | inactive
CCCCn1nc(C(=O)Nc2cc(C(F)(F)F)ccc2N2CCOCC2)ccc1=O | inactive
CN(C[C@H]1N[C@@H](CO)[C@@H]1c1ccc(C2=CCCC2)cc1)C(=O)c1ccncc1 | inactive
CCN(c1nc(N)c(C(=O)N=C(N)N)nc1Cl)C(C)C | inactive
CC(C)=CCC/C(C)=C/CNC(=O)C[C@H]1C[C@H](C(=O)N2CCOCC2)[C@@]2(C)c3[nH]c4ccc(Cl)cc4c3CCN2C1=O | inactive
NC(=O)[C@H]1CC2(CC(c3cccc(NC(=O)COc4ccc(Cl)cc4)c3)=NO2)CN1C(=O)C(c1ccccc1)c1ccccc1 (stereo not given in full) | inactive
CC1=C(C(=O)OC2CCCCC2)C(c2cccnc2)n2ncnc2N1 (stereo not given) | inactive
COC(C(=O)C(O)C(C)O)C1Cc2cc3cc(OC4CC(OC5CC(O)C(O)C(C)O5)C(O)C(C)O4)c(C)c(O)c3c(O)c2C(=O)C1OC1CC(OC2CC(OC3CC(O)C(OC)C(C)O3)C(O)C(C)O2)C(O)C(C)O1 (stereo not given) | inactive
O=C(NCCC1CCCCN1S(=O)(=O)c1ccc(Cl)cc1)C(=O)NCc1ccncc1 (stereo not given) | inactive
O=C(OCC(=O)N1CCN(C(=O)c2ccco2)CC1)c1cccc(S(=O)(=O)N2CCc3ccccc32)c1 | inactive
O=C(O)c1cccc(N/N=C/c2cccs2)c1 | inactive
CN(Cc1ccccc1)N=Nc1nc[nH]c1C(N)=O | inactive
CCOc1ccccc1NC(=O)c1nc(S(=O)(=O)Cc2ccccc2)ncc1Cl | inactive
CCc1ccc(CNC(=O)C2CCCN(c3nnc(C)c4c(C)n(-c5ccccc5)nc34)C2)cc1 (stereo not given) | inactive
COc1ccc(NS(=O)(=O)c2ccc(N3CCCC3)c(NC(=S)Nc3ccc(SC(F)F)cc3)c2)cc1 | inactive
Cc1ccc(S(=O)(=O)Nc2ccc3c(c2)C(=O)N([C@H](C)CO)C[C@H](C)[C@@H](CN(C)S(=O)(=O)c2ccc(C)cc2)OCCCC[C@H](C)O3)cc1 | inactive
C[C@@H](NC(=O)c1nc[nH]c1C(=O)N[C@@H](Cc1ccccc1)C(=O)OC(C)(C)C)c1ccccc1 | inactive
COc1nn(-c2ccccc2)c(=O)c(Cl)c1Cl | inactive
C=C(C)C(=O)OC1(C(F)(F)F)Oc2cc(C)ccc2NC1=O (stereo not given) | inactive
O=C(OCc1ccccc1)N(CCCCN(CCCNCc1ccccc1)C(=O)OCc1ccccc1)CCCNCc1ccccc1 | inactive
CCO[C@H]1OC(C(=O)N2CCN(Cc3ccccc3)CC2)=C[C@@H](c2ccc(C(F)(F)F)cc2)[C@@H]1CCCO | inactive
C[C@@H]1CCCCO[C@@H](CN(C)Cc2ccc(Cl)c(Cl)c2)[C@H](C)CN([C@@H](C)CO)C(=O)c2cc(NC(=O)CCC(F)(F)F)ccc2O1 | inactive
Cc1ccc(C)c(N2CCN(C(=O)CCCCCn3c(=S)[nH]c4ccc(N5CCOCC5)cc4c3=O)CC2)c1 | inactive

Assay: inhibitors of CMV-promoter luciferase reporter, dose response, counter-screen for Pax8 inhibitor project, cell-based, HEK293, luminescence, dry powder (AID 743020);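 also: HEK293 cells stably expressing the CMV luciferase reporter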
Conditions: SteadyGlo luminescence, 24 h; series mostly up to 35 µM

SMILES | outcome
COc1cccc(/C=C2\SC(=S)N(CCC(=O)NCCc3ccc(O)cc3)C2=O)c1 | inactive
FC(F)(F)c1nnc2c(Sc3ccccc3)nc3ccc(Cl)cc3n12 | inactive
O=C(Nc1cccc(NC(=O)c2ccc([N+](=O)[O-])o2)c1)c1ccco1 | inactive
Cc1ccc(NC(=O)c2ccc([N+](=O)[O-])s2)cc1S(=O)(=O)N1CCOCC1 | inactive
C[C@@H]1CCCCO[C@@H](CN(C)Cc2ccc3c(c2)OCO3)[C@H](C)CN([C@@H](C)CO)C(=O)c2cc(NC(=O)Nc3ccc(C(F)(F)F)cc3)ccc2O1 | inactive
COc1ccc(Br)cc1/C=C/C(=O)c1ccc(NC(C)=O)cc1 | inactive
O=C(CCCN1C(=O)/C(=C/c2cccc(Br)c2)SC1=S)Nc1cccnc1 | inactive
C[C@H](CO)N1C[C@H](C)[C@@H](CN(C)Cc2ccncc2)Oc2ccc(NC(=O)Nc3ccc(C(F)(F)F)cc3)cc2CC1=O | inactive
COc1ccc(O)c(/C=N/NC(=O)c2ccc(N3CCCC3=O)cc2)c1 | inactive
CCCCn1cnc2c(c(-c3ccccc3)c(-c3ccccc3)n2Cc2ccco2)c1=N | inactive
COc1cc(/C=N/NC(=O)c2ccc(CN3C(=O)c4cccc5cccc3c45)cc2)cc(OC)c1O | inactive
COc1ccccc1C(=O)Nc1nc2ccccc2s1 | inactive
CC(=O)OC(C)(C)/C=C/C(=O)[C@](C)(O)C1[C@H](O)C[C@@]2(C)C3CC=C4C(C=C(O[C@@H]5O[C@H](CO)[C@@H](O)[C@H](O)[C@H]5O)C(=O)C4(C)C)[C@]3(C)C(=O)C[C@]12C (stereo not given in full) | inactive
COC(=O)C12OCC34C(CC5C(C)=C(O)C(=O)CC5(C)C3C(O)C1O)OC(=O)C(OC(=O)C=C(C)C)C24 (stereo not given) | inactive
O=C(NCc1cccnc1)/C(=C\c1ccc(-c2ccc(Cl)c(Cl)c2)o1)S(=O)(=O)c1ccccc1 | inactive
Oc1ccc(C[C@H]2CNC(=S)N2CC2CCCN2C[C@H](Cc2ccccc2)N2C[C@H](Cc3ccc(O)cc3)N(CCc3ccccc3)C2=S)cc1 (stereo not given in full) | inactive
O=C(C[C@@H]1C[C@H]2c3cc(NS(=O)(=O)c4ccc(F)cc4)ccc3O[C@H]2[C@@H](CO)O1)NCc1ccc(Oc2ccccc2)cc1 | inactive
CCCCn1nc(C(=O)Nc2cc(C(F)(F)F)ccc2N2CCOCC2)ccc1=O | inactive
CN(C[C@H]1N[C@@H](CO)[C@@H]1c1ccc(C2=CCCC2)cc1)C(=O)c1ccncc1 | inactive
CCN(c1nc(N)c(C(=O)N=C(N)N)nc1Cl)C(C)C | inactive

SMILES | outcome
CC(C)=CCC/C(C)=C/CNC(=O)C[C@H]1C[C@H](C(=O)N2CCOCC2)[C@@]2(C)c3[nH]c4ccc(Cl)cc4c3CCN2C1=O | inactive
NC(=O)[C@H]1CC2(CC(c3cccc(NC(=O)COc4ccc(Cl)cc4)c3)=NO2)CN1C(=O)C(c1ccccc1)c1ccccc1 (stereo not given in full) | inactive
CC1=C(C(=O)OC2CCCCC2)C(c2cccnc2)n2ncnc2N1 (stereo not given) | inactive
COC(C(=O)C(O)C(C)O)C1Cc2cc3cc(OC4CC(OC5CC(O)C(O)C(C)O5)C(O)C(C)O4)c(C)c(O)c3c(O)c2C(=O)C1OC1CC(OC2CC(OC3CC(O)C(OC)C(C)O3)C(O)C(C)O2)C(O)C(C)O1 (stereo not given) | inactive
O=C(NCCC1CCCCN1S(=O)(=O)c1ccc(Cl)cc1)C(=O)NCc1ccncc1 (stereo not given) | inactive
O=C(OCC(=O)N1CCN(C(=O)c2ccco2)CC1)c1cccc(S(=O)(=O)N2CCc3ccccc32)c1 | inactive
O=C(O)c1cccc(N/N=C/c2cccs2)c1 | inactive
CN(Cc1ccccc1)N=Nc1nc[nH]c1C(N)=O | inactive
CCOc1ccccc1NC(=O)c1nc(S(=O)(=O)Cc2ccccc2)ncc1Cl | inactive
CCc1ccc(CNC(=O)C2CCCN(c3nnc(C)c4c(C)n(-c5ccccc5)nc34)C2)cc1 (stereo not given) | inactive
COc1ccc(NS(=O)(=O)c2ccc(N3CCCC3)c(NC(=S)Nc3ccc(SC(F)F)cc3)c2)cc1 | inactive
Cc1ccc(S(=O)(=O)Nc2ccc3c(c2)C(=O)N([C@H](C)CO)C[C@H](C)[C@@H](CN(C)S(=O)(=O)c2ccc(C)cc2)OCCCC[C@H](C)O3)cc1 | inactive
C[C@@H](NC(=O)c1nc[nH]c1C(=O)N[C@@H](Cc1ccccc1)C(=O)OC(C)(C)C)c1ccccc1 | inactive
COc1nn(-c2ccccc2)c(=O)c(Cl)c1Cl | inactive
C=C(C)C(=O)OC1(C(F)(F)F)Oc2cc(C)ccc2NC1=O (stereo not given) | inactive
O=C(OCc1ccccc1)N(CCCCN(CCCNCc1ccccc1)C(=O)OCc1ccccc1)CCCNCc1ccccc1 | inactive
CCO[C@H]1OC(C(=O)N2CCN(Cc3ccccc3)CC2)=C[C@@H](c2ccc(C(F)(F)F)cc2)[C@@H]1CCCO | inactive
C[C@@H]1CCCCO[C@@H](CN(C)Cc2ccc(Cl)c(Cl)c2)[C@H](C)CN([C@@H](C)CO)C(=O)c2cc(NC(=O)CCC(F)(F)F)ccc2O1 | inactive
Cc1ccc(C)c(N2CCN(C(=O)CCCCCn3c(=S)[nH]c4ccc(N5CCOCC5)cc4c3=O)CC2)c1 | inactive
